The panel holds about 83,000 compounds, 20% with a hit somewhere; the sample as a whole holds those more often.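 Single-dose data. Exposure time 48 hours. Values below 10 considered active.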 Calls of active or inactive are those of the source.

The assay relates to MCF7 breast. In words: NCI-60 one-dose screen, 48 h (100 = growth as untreated, 0 = no growth, -100 = all killed). As to conditions: 10 µM. The protocol: Growth inhibition of the MCF7 human tumor cell line is measured as a screen for anti-cancer activity. Cells are grown in 96 well plates and exposed to the test compound for 48 hours. Compounds are tested at a single concentration, which is 10^-5 M for most compounds. The reported endpoint is percent growth (GI% or GIPRCNT), where numbers from 0 - 100% represent growth inhibition, and numbers from -100% - 0 represent cell death. For example, a value of 40 represents 60% growth inhibition. A value of 0 means no net growth occurred over the course of the experiment. A value of -40 indicates 40% of cells at the beginning of the experiment died by the end of the experiment. A value of -100 means all cells are dead at the end of the experiment.
NCI-60 Human Tumor Cell Lines Screen was performed using the standard one-dose NCI protocol, which is described in more detail at https://dtp.cancer.gov/discovery_development/nci-60/default.htm.
Compounds with GIPRCNT values below 10 were considered active. Activity score was based on GIPRCNT using the following formula: […]
Score is 0 for GIPRCNT values of 100 or above, 50 for GIPRCNT values of 0, and 100 for GIPRCNT values of -100.
`CC1=C(CCC=O)C2=C(C)C3(CC3)[C@@](C)(O)C(=O)C2=C1`: the growth is -44.2% (active).
Then `O=C(/C=C/c1ccc(F)cc1)c1nc2ccccc2n1Cc1ccc(F)cc1`, with 7.32% (active); and `O=C(/C=C/c1ccccc1)c1nc2ccccc2n1Cc1ccc(Br)cc1`, with -48.7% (active).
In the case of `Cc1ccc2[nH]c(=S)n(-c3ccc(F)cc3)c(=O)c2c1`, the growth was 95% (inactive).
With `O=C(/C=C/c1ccc(Cl)cc1)c1nc2ccccc2n1Cc1ccc(F)cc1`, the growth was 9.25% (active).
For `CC(C)N=C([Se])NC(=O)c1ccccc1` the value was -29.1% (active); for `CC[C@]12C=CCN3CC[C@@]4(c5ccc(OC)cc5N(C)[C@H]4[C@@](O)(C(=O)OC)[C@@H]1OC(=O)CCCC[P+](c1ccc(C)cc1)(c1ccc(C)cc1)c1ccc(C)cc1)[C@@H]32`, -81.2% (active); for `C[C@H]1[C@@H](CC(=O)N[C@@H](Cc2coc3ccccc23)B(O)O)O[C@@H]2OC3(C)CC[C@H]4[C@H](C)CC[C@@H]1[C@@]24OO3`, 12% (inactive).
For `COCCOCCOCCOc1ccc(-n2cc(-c3ccc(O[C@H]4O[C@@H]5OC6(C)CC[C@H]7[C@H](C)CC[C@@H]([C@H]4C)[C@@]57OO6)cc3)nn2)cc1` the value was 14.9% (inactive); for `COc1cc(OC)c(/C=C/C(=O)c2nc3ccccc3n2Cc2ccc(F)cc2)c(OC)c1`, 56.1% (inactive); for `O=C(/C=C/c1ccccc1)c1nc2ccccc2n1Cc1ccc(F)cc1`, -32.7% (active).
Then `C[C@H]1[C@H](OC(=O)CCC(=O)Nc2cnccn2)O[C@@H]2OC3(C)CC[C@H]4[C@H](C)CC[C@@H]1[C@@]24OO3`, with 24.4% (inactive); and `COc1cc2cc(C(=O)N3C[C@@H](CCl)c4c3cc(OC(=O)N3CCN(C)[C@@H]5CSSC[C@H]53)c3ccccc43)[nH]c2c(OC)c1OC`, with -56.2% (active); and `O=C(/C=C/c1ccccc1Cl)c1nc2ccccc2n1Cc1ccc(F)cc1`, with -59.3% (active).
Consider `CCOC(=O)C1=C(Nc2ccccc2)C(=O)OC12C(=O)Nc1ccccc12` (stereo not given), for which the growth was 95.6% (inactive).
Then `CC(=C\C(=O)Oc1ccc2c3c1OC1C(O)CCC4(O)C(C2)N(CC2CCC2)CCC314)/C=C1\CCCc2ccccc21` (stereo not given), with 35.3% (inactive); and `CC(=O)Oc1ccccc1C(=O)NC([Se])=NC1CCCCC1`, with 1.18% (active); and `O=C(/C=C/c1ccco1)c1nc2ccccc2n1Cc1ccc(F)cc1`, with 8.93% (active).
For `O=C(/C=C/c1ccc(Cl)cc1)c1nc2ccccc2n1Cc1ccc(Br)cc1` the value was 9.41% (active); for `CCOP(=O)(OCC)C(NC(C)=O)C(=O)SCCN` (stereo not given), 95.5% (inactive); for `CC12OOC(C)(OO1)C2CCC(=O)OCCNc1ccnc2cc(Cl)ccc12` (stereo not given), 24.2% (inactive).
Then `COC(=O)C[C@](O)(CCC(C)C)C(=O)O[C@@H]1C(OC)=C[C@]23CCCN2CCc2cc4c(cc2[C@H]13)OCO4`, with -19.4% (active); and `Cc1c2oc3c(C)ccc(C(=O)N[C@@H]4C(=O)N[C@H](C(C)C)C(=O)N5CCC[C@H]5C(=O)N(C)CC(=O)N(C)[C@@H](C(C)C)C(=O)OC4C)c3nc-2c(C(=O)N[C@@H]2C(=O)N[C@H](C(C)C)C(=O)N3CC(=O)C[C@H]3C(=O)N(C)CC(=O)N(C)[C@@H](C(C)C)C(=O)OC2C)c(N)c1=O` (stereo not given in full), with 1.42% (active).
`COc1cc2cc(C(=O)N3C[C@@H](CCl)c4c3cc(OC(=O)N3CCN(C(=O)CCC(=O)N5CCN(C)CC5)[C@@H]5CSSC[C@@H]53)c3ccccc43)[nH]c2c(OC)c1OC`: the growth was -92.4% (active).
For `CC12CCC3(CCC(=O)NCCCNc4ccnc5cc(Cl)ccc45)[C@@](C)(OO[C@]3(C)O1)O2` the value was 9.36% (active); for `O=C(/C=C/c1ccc(F)cc1)c1nc2ccccc2n1Cc1ccc(Br)cc1`, -27.4% (active).
Then `COC(=O)c1ccc(-n2cc(CCCN(CCNc3ccnc4cc(Cl)ccc34)C(=O)CCC(=O)O[C@@H]3O[C@@H]4OC5(C)CC[C@H]6[C@H](C)CC[C@@H]([C@H]3C)[C@@]46OO5)nn2)cc1`, with -49.6% (active).
`CC(=O)Oc1ccccc1C(=O)[Se]C(=NC(C)C)NC(C)C`: the growth is -55% (active).
For `CC12OOC(C)(OO1)C2CCC(=O)NCCCNc1ccnc2cc(Cl)ccc12` (stereo not given) the value was 58.1% (inactive); for `COP(=O)(CC(F)(F)C(F)(F)F)OC`, 3.91% (active).
Then `O=C(/C=C/c1ccc(Cl)cc1Cl)c1nc2ccccc2n1Cc1ccc(F)cc1`, with 5.98% (active); and `COc1cc(OC)c(S(=O)(=O)N(CCCl)CCCl)cc1C(=O)/C=C/c1cc(OC)c(OC)c(OC)c1`, with -39.2% (active).
Then `CC1=C2C(=C[C@@](C)(COP(=O)(Oc3ccccc3)Oc3ccccc3)[C@@H]2O)C(=O)[C@@](C)(O)C12CC2`, with 4.25% (active).
In the case of `O=C(NCCCCC(c1ccc(F)cc1)c1ccc(F)cc1)Nc1ccc([N+](=O)[O-])c(C(F)(F)F)c1`, the growth was 1.44% (active).
As to `COc1ccc(OC)c(/C=C/C(=O)c2nc3ccccc3n2Cc2ccc(F)cc2)c1`, the growth was 2.95% (active).
`CC[C@@]12CC(C(=O)OC)=C3Nc4cc5c(cc4[C@@]34CCN(C[C@H]3O[C@H]31)[C@@H]24)[C@@H]1[C@H](O5)[C@@H](O)[C@@]2(CC)CC(C(=O)OC)=C3Nc4cc(OC)ccc4[C@@]34CCN1[C@@H]24`: the growth is 2.22% (active).
For `CC[C@]12C=CCN3CC[C@@]4(c5ccc(OC)cc5N(C)[C@H]4[C@@](O)(C(=O)OC)[C@@H]1OC(=O)CCC[P+](c1ccc(F)cc1)(c1ccc(F)cc1)c1ccc(F)cc1)[C@@H]32` the value was 7.7% (active).
Turning to `O=C(/C=C/c1ccco1)c1nc2ccccc2n1Cc1ccc(Br)cc1`, the growth is 2.72% (active).
Then `O=C(/C=C/c1cccc(Br)c1)c1nc2ccccc2n1Cc1ccc(F)cc1`, with 8.41% (active); and `C[C@H]1[C@H](OC(=O)CCC(=O)N(CCCc2cn(-c3ccc(CN4CCOCC4)cc3)nn2)CCNc2ccnc3cc(Cl)ccc23)O[C@@H]2OC3(C)CC[C@H]4[C@H](C)CC[C@@H]1[C@@]24OO3`, with 11.2% (inactive).

Values taken from PubChem BioAssay (NCI).
